Test results reported in PubChem BioAssay (Tox21).
Inconclusive results are not listed. Activity calls are given as the source filed them. Unless noted, calls come from the whole dose curve; as a rule, active = well fitted curve in the direction sought with a large enough effect in the repeat runs; inconclusive = weak or mixed curves; inactive = no such curve, though single readings can be large; an effect the other way counts as inactive or inconclusive.

What was measured:
[1] = qHTS RealTime-Glo MT Cell Viability Assay in HEK293 cells - 8 hour (AID 1224887); note: nearly all actives have a fitted effect of over 50% in size; note: potency is the fitted concentration of half-maximal effect; for activity change, negative = cytotoxicity: top concentration of the series differs between compounds
Outline: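 Nonlytic bioluminescent viability monitoring. HEK293 at 600 cells/well with reagent; 5 h settle; compound transfer by pintool; plates held at 37 C and read at set time points.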

[2] = A CellTox Green Cytotoxicity Assay to monitor cytotoxicity in HEK293 cells - 16 hour (AID 1224888); note: nearly all actives have a fitted effect of over 35% in size; note: potency is the fitted concentration of half-maximal effect
Outline: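 Cytotoxicity was tracked continuously in HEK293 cells by a DNA-binding dye excluded from viable cells. Compounds were transferred in DMSO 5 h after seeding; fluorescence was recorded at intervals up to 40 h.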

[3] = qHTS RealTime-Glo MT Cell Viability Assay in HepG2 cells - 0 hour (AID 1224889); note: nearly all actives have a fitted effect of over 50% in size
Outline: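 Cell number in HepG2 cultures estimated from NanoLuc luminescence generated by metabolic reduction of a prosubstrate by living cells. The homogeneous, nonlytic format allowed repeated reads at 0, 8, 16, 24, 32 and 40 h of compound exposure.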

[4] = A CellTox Green Cytotoxicity Assay to monitor cytotoxicity in HepG2 cells - 8 hour (AID 1224890); note: nearly all actives have a fitted effect of over 45% in size; note: potency is the fitted concentration of half-maximal effect
Outline: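 Real-time, homogeneous cytotoxicity readout: dead-cell DNA staining by CellTox Green in HepG2 monolayers, fluorescence measured at timed intervals up to 40 h of continuous compound exposure.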

[5] = qHTS assay to identify small molecule antagonists of the androgen receptor (AR) signaling pathway using the MDA cell line in the presence of 0.5 nM R1881 - cell viability counter screen (AID 1259242); note: nearly all actives have a fitted effect of over 45% in size; note: potency is the fitted concentration of half-maximal effect
Outline: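 Cytotoxicity toward MDA-kb2 cells is measured by CellTiter-Fluor live-cell protease fluorescence after 16 hr compound exposure at 37C in the presence of 0.5 nM R1881 stimulator.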

[6] = qHTS assay to identify small molecule HDAC inhibitors - cell viability counter screen (AID 1259365); note: series mostly up to about 92 µM; nearly all actives have a fitted effect of over 50% in size
Outline: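 Cytotoxicity was gauged in wild-type HCT-116 cells after a brief 2hr treatment with DMSO-dissolved compounds at 37C and 5% CO2, using CellTiter-Glo luminescence developed for 30min at room temperature.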

[7] = qHTS assay to identify small molecule agonists of the sonic hedgehog signaling (Shh) pathway - cell viability counter screen (AID 1259366); note: nearly all actives have a fitted effect of over 50% in size; note: potency is the fitted concentration of half-maximal effect
Outline: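 Stable Gli1-Luc NIH/3T3 clone, 2,000 cells/well. Compound exposure 24hr at 37C. Read-out: CellTiter-Fluor fluorescence.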

[8] = qHTS assay to identify small molecule antagonists of the sonic hedgehog signaling (Shh) pathway - cell viability counter screen (AID 1259367); note: nearly all actives have a fitted effect of over 55% in size; note: potency is the fitted concentration of half-maximal effect
Outline: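 NIH/3T3-derived Gli1-Luc reporter cells, 2,000/well, plated 4 hr before compound addition, then stimulated with conditioned medium for 24 hr at 37C. Viability measured in the same wells by CellTiter-Fluor fluorescence, reagent added at 23 hr for 1 hr.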

[9] = qHTS assay to identify small molecule agonists of the sonic hedgehog signaling (Shh) pathway (AID 1259368; calls by dose curve;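 note: NIH/3T3-derived 3T3Gli1-Luc cells carrying a stable Gli1-driven firefly luciferase reporter; series mostly up to about 92 µM; nearly all actives have a fitted effect of over 15% in size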)
Outline: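 Steps: seed 3T3 Gli1-Luc cells, incubate 4 hr at 37 C, pin-transfer compounds in DMSO alongside a positive control, incubate 24 hr, add luciferase detection reagent, wait 30 min at room temperature, read luminescence.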

[10] = qHTS assay to identify small molecule antagonists of the sonic hedgehog signaling (Shh) pathway (AID 1259369; calls by dose curve; note: nearly all actives have a fitted effect of over 45% in size; note: potency is the fitted concentration of half-maximal effect)
Outline: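 Inhibition of Shh signalling is measured as reduced Gli1-response-element firefly luciferase output in an NIH/3T3-derived stable reporter clone stimulated with conditioned medium for 24hr.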

[11] = biological target: Estrogen receptor beta (Homo sapiens) (UniProt Q92731); experiment: qHTS assay to identify small molecule agonists of the estrogen receptor beta (ER-beta) signaling pathway (AID 1259377; active = well fitted activation curve with a large enough effect in the signal ratio in the repeat runs, not every such curve was filed as active; the % refers to the signal ratio)
Outline: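 Measured by fluorescence intensity from a B/G FRET beta-lactamase substrate (2 h, room temperature) in ER-beta-UAS-bla HEK293T cells treated with DMSO-dissolved compounds for 16 hr at 37C and 5% CO2.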

[12] = biological target: Estrogen receptor beta (Homo sapiens) (UniProt Q92731); experiment: qHTS assay to identify small molecule antagonists of the estrogen receptor beta (ER-beta) signaling pathway (AID 1259378; active = well fitted inhibition curve with a large enough effect in the signal ratio in the repeat runs, not every such curve was filed as active; the % refers to the signal ratio)
Outline: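 ER-beta-UAS-bla HEK293T cells in 2% charcoal-stripped FBS medium treated with compound plus 1nM final 17-beta-estradiol for 16 hr at 37C. Beta-lactamase reporter read by FRET substrate fluorescence after 2 hours at room temperature.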

[13] = qHTS assay to identify small molecule agonists of the androgen receptor (AR) signaling pathway in the presence of an antagonist - cell viability counter screen (AID 1259379); note: nearly all actives have a fitted effect of over 25% in size; note: potency is the fitted concentration of half-maximal effect;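 for activity change, negative = cytotoxicity: MDA-kb2 human breast cancer cells carrying an MMTV luciferase reporter; series mostly up to about 92 µM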
Outline: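 Fluorescence from CellTiter-Fluor, added after 15 hr and read 1 hr later, gave cell viability. Cells were MDA-kb2 exposed to compounds (15 concentrations) in the presence of 3.0uM nilutamide at 37C, 0% CO2.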

[14] = qHTS assay to identify small molecule agonists of the estrogen receptor beta (ER-beta) signaling pathway - cell viability counter screen (AID 1259380); note: nearly all actives have a fitted effect of over 30% in size; note: potency is the fitted concentration of half-maximal effect
Outline: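 Same-well viability counter screen. Cells: ER-beta-UAS-bla HEK293T, plated 6 hr before compound, in 2% charcoal-stripped FBS. Compound exposure 16 hr, 37C; viability by CellTiter-Glo luminescence after 30 min at room temperature.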

[15] = biological target: Estrogen receptor (Homo sapiens) (UniProt P03372); experiment: qHTS assay to identify small molecule antagonists of the estrogen receptor alpha (ER-alpha) signaling pathway using the BG1 cell line in the presence of 0.1 nM 17-beta-estradiol (AID 1259244); note: nearly all actives have a fitted effect of over 50% in size
Outline: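 After 5 days in hormone-depleted medium (charcoal-stripped serum, no phenol red), VM7Luc4E2 cells were seeded, incubated 24 h, then co-treated with compound and 0.1 nM (final) estradiol for 22 h before luminescence detection.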

[16] = qHTS assay to identify small molecule HDAC inhibitors (AID 1259364); note: top concentration of the series differs between compounds; nearly all actives have a fitted effect of over 45% in size
Outline: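 Homogeneous cell-based luminescent assay of endogenous class I/II HDAC activity; HCT-116 cells, 2 h compound exposure, 30 min HDAC-Glo development at RT.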

[17] = qHTS assay to identify small molecule antagonists of the estrogen receptor alpha (ER-alpha) signaling pathway using the BG1 cell line in the presence of 0.1 nM 17-beta-estradiol - cell viability counter screen (AID 1259241); note: nearly all actives have a fitted effect of over 40% in size; note: potency is the fitted concentration of half-maximal effect
Outline: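 Viability in VM7Luc4E2 cells after 22 hr compound exposure under 0.1 nM 17beta-estradiol stimulation, by CellTiter-Fluor.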

[18] = biological target: Androgen receptor (Homo sapiens) (UniProt P10275); experiment: qHTS assay to identify small molecule antagonists of the androgen receptor (AR) signaling pathway using the MDA cell line in the presence of 0.5 nM R1881 (AID 1259243); note: nearly all actives have a fitted effect of over 50% in size
Outline: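 Steps: seed MDA-kb2 cells, incubate 5 hr at 37C; pin-transfer compounds in DMSO; add R1881 to 0.5 nM final; incubate 16 hr; add ONE-Glo, wait 30 min at room temperature; read luminescence.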

[19] = qHTS assay to identify small molecule phospholipidosis (PLD) inducers (AID 1259344; active = well fitted curve in the direction sought with a large enough effect; an effect the other way counts as inactive or inconclusive)
Outline: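 HepG2 cells, 900/well, treated with compound plus LipidTOX Red for 24 h at 37 C; amiodarone positive and DMSO negative controls. Fixed with paraformaldehyde/Hoechst, then high-content imaging scored LipidTOX pit count and integrated intensity per well and per cell.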
% is set by controls: 0 for no effect and ±100 for the full control effect.

Estrogen receptor beta (Homo sapiens), sequence (Q92731 whole entry, looked up): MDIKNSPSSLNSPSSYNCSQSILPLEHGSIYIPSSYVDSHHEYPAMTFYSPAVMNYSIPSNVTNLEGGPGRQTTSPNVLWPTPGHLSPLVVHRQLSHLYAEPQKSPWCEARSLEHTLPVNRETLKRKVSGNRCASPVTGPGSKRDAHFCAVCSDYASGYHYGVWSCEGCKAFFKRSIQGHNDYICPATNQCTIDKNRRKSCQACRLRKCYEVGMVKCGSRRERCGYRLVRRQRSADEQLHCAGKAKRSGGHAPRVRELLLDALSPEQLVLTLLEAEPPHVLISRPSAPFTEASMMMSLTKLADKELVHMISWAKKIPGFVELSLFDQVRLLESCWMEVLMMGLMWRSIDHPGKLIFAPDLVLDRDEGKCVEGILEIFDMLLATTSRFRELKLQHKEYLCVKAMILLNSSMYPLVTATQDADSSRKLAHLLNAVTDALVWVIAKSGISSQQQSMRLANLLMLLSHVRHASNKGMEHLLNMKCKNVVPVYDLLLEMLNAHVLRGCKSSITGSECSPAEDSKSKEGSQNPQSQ
Androgen receptor (Homo sapiens), sequence (P10275 whole entry, looked up): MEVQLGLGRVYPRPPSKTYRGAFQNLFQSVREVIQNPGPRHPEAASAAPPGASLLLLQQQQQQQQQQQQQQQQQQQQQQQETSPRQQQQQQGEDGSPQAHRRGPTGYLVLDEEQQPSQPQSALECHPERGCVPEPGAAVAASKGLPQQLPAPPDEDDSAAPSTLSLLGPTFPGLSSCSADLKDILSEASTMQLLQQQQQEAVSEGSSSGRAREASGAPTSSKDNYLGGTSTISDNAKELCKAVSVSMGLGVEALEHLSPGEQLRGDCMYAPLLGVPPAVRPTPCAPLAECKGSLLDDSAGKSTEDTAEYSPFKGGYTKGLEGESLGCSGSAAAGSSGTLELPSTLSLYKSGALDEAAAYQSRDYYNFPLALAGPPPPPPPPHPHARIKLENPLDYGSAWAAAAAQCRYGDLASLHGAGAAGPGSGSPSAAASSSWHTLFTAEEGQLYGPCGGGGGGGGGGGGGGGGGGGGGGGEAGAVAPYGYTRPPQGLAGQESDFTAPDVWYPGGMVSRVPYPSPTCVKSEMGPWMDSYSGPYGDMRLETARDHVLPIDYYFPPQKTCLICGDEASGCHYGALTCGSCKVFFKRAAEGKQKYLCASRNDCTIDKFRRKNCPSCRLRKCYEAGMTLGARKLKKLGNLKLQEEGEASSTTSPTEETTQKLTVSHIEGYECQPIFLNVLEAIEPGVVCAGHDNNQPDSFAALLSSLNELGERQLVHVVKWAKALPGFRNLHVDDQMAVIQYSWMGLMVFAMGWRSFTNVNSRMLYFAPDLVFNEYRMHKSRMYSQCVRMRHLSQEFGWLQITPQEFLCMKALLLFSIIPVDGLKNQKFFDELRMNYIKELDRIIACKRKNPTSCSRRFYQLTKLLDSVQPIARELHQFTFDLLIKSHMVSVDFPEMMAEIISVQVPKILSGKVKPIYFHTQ
Estrogen receptor (Homo sapiens), sequence (P03372 whole entry, looked up): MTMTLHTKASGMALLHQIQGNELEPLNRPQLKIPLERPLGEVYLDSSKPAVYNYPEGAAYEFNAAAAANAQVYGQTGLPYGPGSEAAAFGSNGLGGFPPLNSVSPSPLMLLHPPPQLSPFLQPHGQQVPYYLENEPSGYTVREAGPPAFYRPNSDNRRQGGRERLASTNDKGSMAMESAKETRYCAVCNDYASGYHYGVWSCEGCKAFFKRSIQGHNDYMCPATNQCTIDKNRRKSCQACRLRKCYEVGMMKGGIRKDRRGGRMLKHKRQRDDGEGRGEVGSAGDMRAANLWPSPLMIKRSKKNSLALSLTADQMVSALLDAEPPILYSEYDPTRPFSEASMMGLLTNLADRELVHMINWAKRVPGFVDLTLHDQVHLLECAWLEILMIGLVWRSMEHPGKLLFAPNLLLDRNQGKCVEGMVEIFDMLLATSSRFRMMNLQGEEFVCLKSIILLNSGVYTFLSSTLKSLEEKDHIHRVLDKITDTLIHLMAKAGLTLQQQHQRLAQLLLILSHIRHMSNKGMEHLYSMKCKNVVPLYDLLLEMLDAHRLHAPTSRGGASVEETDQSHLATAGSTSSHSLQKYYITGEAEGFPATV

Nc1cc([N+](=O)[O-])ccc1Cl
inactive: Potency [1] | Potency [2] | Potency [3] | Potency [4] | Potency [5] | Potency [6] | Potency [7] | Potency [8] | Potency [9] | Potency [10] | outcome [11] | Potency [12] | Potency [13] | Potency [14]

CCNc1nc(NC(C)(C)C)nc(OC)n1
inactive: Potency [1] | Potency [2] | Potency [3] | Potency [4] | Potency [5] | Potency [15] | Potency [16] | Potency [6] | Potency [7] | Potency [8] | Potency [9] | outcome [11] | Potency [12] | Potency [13] | Potency [14]

C=C(C)CCO
inactive: Potency [1] | Potency [2] | Potency [3] | Potency [4] | Potency [5] | Potency [15] | Potency [6] | Potency [7] | Potency [8] | Potency [9] | Potency [13]

CN1CCN(c2ccccc2/C=C2\SCCN(c3ccc(Cl)c(Cl)c3)C2=O)CC1
inactive: Potency [3] | Potency [17] | Potency [15] | Potency [16] | Potency [9]
active: Potency [1] 12.3 µM | Potency [2] 49 µM | Potency [5] 48.6 µM | Potency [7] 27.3 µM | Potency [8] 54.5 µM | Potency [10] 5.45 µM | Potency [13] 48.6 µM | Potency [14] 30.6 µM

CCOc1nc(F)cc2nc(S(=O)(=O)Nc3c(Cl)cccc3C(=O)OC)nn12
inactive: Potency [1] | Potency [2] | Potency [3] | Potency [4] | Potency [5] | Potency [18] | Potency [15] | Potency [16] | Potency [6] | Potency [7] | Potency [8] | Potency [9] | Potency [10] | Potency [13]

CC/C=C\C/C=C\C/C=C\CCCCCCCC(=O)OC
active: Potency [10] 43.3 µM | Potency [14] 48.6 µM
inactive: Potency [1] | Potency [2] | Potency [4] | Potency [17] | Potency [5] | Potency [15] | Potency [16] | Potency [6] | Potency [9]

CCCCCN=C(N)N/N=C/c1c[nH]c2ccc(OC)cc12
active: Potency [1] 8.49 µM | Potency [2] 7.56 µM | Potency [4] 10.7 µM | Potency [17] 29.8 µM | Potency [5] 13.3 µM | Potency [7] 8.41 µM | Potency [8] 13.3 µM | Potency [10] 1.68 µM | Potency [13] 13.3 µM
inactive: Potency [19] | Potency [16] | Potency [9]

CC1=C(/C=C/C(C)=C/C=C/C(C)=C\C(=O)O)C(C)(C)CCC1
inactive: Potency [1] | Potency [2] | Potency [3] | Potency [4] | Potency [17] | Potency [5] | Potency [6] | Potency [7] | Potency [8]

CCCC(=O)c1cc(O)c(O)cc1O
inactive: Potency [1] | Potency [2] | Potency [3] | Potency [4] | Potency [18] | Potency [15] | PLD induction [19] -3.64% [at 3.15 µM] | Potency [6] | Potency [9]
active: Potency [7] 54.5 µM | Potency [10] 27.3 µM | Potency [13] 54.5 µM

Oc1ccc(Cl)cc1C1CCCC1
active: Potency [1] 27.5 µM | Potency [4] 49 µM
inactive: Potency [3] | Potency [17] | Potency [5] | Potency [15] | Potency [16] | Potency [6] | Potency [7] | Potency [8] | Potency [9] | outcome [11] | Potency [13]

CCC(O)CO (stereo not drawn)
inactive: Potency [1] | Potency [2] | Potency [4] | Potency [17] | Potency [5] | Potency [15] | Potency [16] | Potency [6] | Potency [7] | Potency [8] | Potency [9] | Potency [10] | outcome [11] | Potency [12] | Potency [13]

O=C1OC(O)C(C(Cl)Cl)=C1Cl (stereo not drawn)
active: Potency [7] 44.6 µM | Potency [8] 25.1 µM | Potency [10] 5 µM | Potency [14] 19.9 µM
inactive: Potency [1] | Potency [2] | Potency [4] | Potency [17] | Potency [5] | Potency [15] | Potency [16] | Potency [6] | outcome [11]

NC(=O)c1ccccc1Cl
inactive: Potency [1] | Potency [2] | Potency [3] | Potency [4] | Potency [5] | Potency [15] | Potency [16] | Potency [6] | Potency [7] | Potency [8] | Potency [9] | Potency [10] | outcome [11] | Potency [12] | Potency [13] | Potency [14]

CC(C)C(=O)C(C)C
inactive: Potency [1] | Potency [2] | Potency [4] | Potency [17] | Potency [5] | Potency [18] | Potency [15] | Potency [16] | Potency [6] | Potency [7] | Potency [8] | Potency [9] | Potency [10] | outcome [11] | Potency [12] | Potency [13] | Potency [14]

COCCC(=O)OC
inactive: Potency [1] | Potency [2] | Potency [4] | Potency [17] | Potency [5] | Potency [6] | Potency [9] | Potency [13] | Potency [14]

COc1cc(C(C)C)ccc1C
inactive: activity change, negative = cytotoxicity [1] 1.54% [at 15.8 µM] | activity change [2] -2.08% [at 15.8 µM, active compounds read high] | activity change, negative = cytotoxicity [3] -5.12% [at 15.8 µM] | cytotoxicity increase [4] -11.9% [at 15.8 µM] | activity change, negative = cytotoxicity [17] -2.73% [at 19 µM] | viability change, negative = cytotoxic [5] 0.996% [at 19 µM] | activity change, negative = inhibition [16] 3.05% [at 19 µM] | activity change, negative = cytotoxicity [6] 0.521% [at 19 µM] | viability change, negative = cytotoxic [7] 0.547% [at 19 µM] | viability change, negative = cytotoxic [8] 0.176% [at 19 µM] | activity change [9] 1.1% [at 18.9 µM, active compounds read high] | activity change, negative = inhibition [10] -24.4% [at 19 µM] | activity, negative = inhibition [12] -9.09% [at 19 µM] | activity change, negative = cytotoxicity [13] 2.05% [at 19 µM]
